Test systems include CDK16; CDK17; CDK6; CDK9; EIF2AK1; GSK3A; GSK3B; ICK; MAPK7; PDGFRB; PIM2; TAOK2; CDK4; TP53RK; CSNK2A1;CSNK2A3; CSNK2A2; ERBB3; FLT3; NLK; TAOK1; DAPK3; PIK3CG; PKN3; DDR1; DDX3X;DDX3Y; MAPK10; MAPK14; MAPK9; MAPKAPK2; FYN; PIK3CA; PIK3CD; STK16; GAK; ZAK.
Holding throughout (set-up): species or system human, MV4-11 + K-562 + COLO205 + SK-N-BE2 + OVCAR-8
Holding throughout (conditions): read-out: apparent Kd; compound concentrations:100 nM and 1000 nM (sheet 'Samples'); n = 1

The subject of another experiment is T1, DJA1.
T1 construct: gene DNAJA1

Regarding `CCN1CCN(CCCC(=O)Nc2n[nH]c3nc(-c4ccc(O)cc4)c(Br)cc23)CC1` [SB-731579], the potency estimated from few doses with CDK16 is 1220 nM; with CDK17, 986 nM; in the experiment on CDK6 it was 1070 nM; in the experiment with CDK9, 1180 nM; with EIF2AK1, 201 nM; with GSK3A, 4.8 nM. Moreover, the potency estimated from few doses in the experiment with GSK3B is 20.1 nM; with ICK, 1420 nM; in the experiment on MAPK7, 1360 nM; in the experiment with PDGFRB it was 145 nM; in the experiment with PIM2 it was 557 nM; in the experiment on TAOK2 it was 1350 nM.

On to `CN1C(=O)[C@@H](NC(=O)c2cc(Cc3ccccc3)on2)COc2ccccc21` [GSK481], for which the potency estimated from few doses with CDK4 was 1980 nM; in the experiment with TP53RK, 2040 nM.

Take `O=C(Nc1n[nH]c2nc(-c3ccc(O)cc3)ccc12)C1CC1` [SB-710363]: the potency estimated from few doses in the experiment with CDK9 was 2300 nM; in the experiment on CSNK2A1;CSNK2A3, 2320 nM; in the experiment on CSNK2A2, 1270 nM; in the experiment with ERBB3, 1710 nM; with FLT3, 1530 nM; with GSK3A, 61.7 nM. The potency estimated from few doses in the experiment with GSK3B is 147 nM; in the experiment with ICK, 1130 nM; in the experiment with NLK it was 1440 nM; in the experiment with PIM2, 1330 nM; with TAOK1 it was 1130 nM.

On to `Cc1csc(-c2nc(Nc3ccncc3)c3ccccc3n2)n1` [GW869640X], for which the potency estimated from few doses with DAPK3 was 1290 nM; in the experiment with PIK3CG, 1460 nM; in the experiment with PKN3 it was 939 nM.

Turning to `CNc1ncc2cc(Oc3ccc(F)cc3F)c(=O)n(C)c2n1` [RO5083957-000], the potency estimated from few doses is 958 nM with DDR1; 1740 nM in the experiment on DDX3X;DDX3Y; 1750 nM with MAPK10; 618 nM with MAPK14; 1640 nM in the experiment with MAPK9; 843 nM in the experiment with MAPKAPK2. In addition, in the experiment on NLK, the potency estimated from few doses is 1800 nM.

`Clc1cccc(-c2nc(Nc3ccncc3)c3ccccc3n2)c1` [GW873004X]: the potency estimated from few doses is 2180 nM in the experiment with DJA1; 937 nM in the experiment with FYN; 222 nM with PIK3CA; 106 nM with PIK3CD; 1400 nM in the experiment with STK16.

With `c1ccc(-c2n[nH]cc2-c2ccnc(-c3ccc(OCCN4CCOCC4)cc3)c2)nc1` [GW695874X], the potency estimated from few doses in the experiment with GAK is 432 nM; in the experiment with ZAK it was 2090 nM.

Regarding `c1ccc(-c2n[nH]cc2-c2ccnc(-c3ccc(OCCn4ccnc4)cc3)c2)nc1` [GW711782X], the potency estimated from few doses with GAK is 1350 nM.

Source of the values: PMC11062922 (Nature Chemical Biology, 2023).
